Inconclusive results are not listed. Active and inactive are the calls of the source. Unless noted, calls follow the shape of the full dose curve.
Key:
[1] = Nuclear factor erythroid 2-related factor 2/antioxidant responsive element (Nrf2/ARE) small molecule agonists: qHTS cell viability counter screen in human keratinocytes (AID 1919968; active = well fitted curve in the direction sought with a large enough effect in the repeat runs; an effect the other way counts as inactive or inconclusive; also: nearly all actives have a fitted effect of over 55% in size; also: potency is read from the fitted curve at half-maximal effect)
Outline: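 Seed 1,500 KeratinoSens cells per well, then incubate 5 h at 37 C/5% CO2. Add compounds in DMSO and incubate 23 h. Add CellTiter-Fluor, wait 1 h and read fluorescence.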

[2] = Nuclear factor erythroid 2-related factor 2/antioxidant responsive element (Nrf2/ARE) small molecule agonists: luciferase reporter gene qHTS assay in human keratinocytes (AID 1919969); also: nearly all actives have a fitted effect of over 35% in size; also: potency is read from the fitted curve at half-maximal effect
[3] = biological target: KiSS-1 receptor (Homo sapiens) (UniProt Q969F8); test: Human kisspeptin (KISS1R) small molecule agonists, calcium flux assay in KISS1R-HEK293 cells (AID 1920064; active = well fitted curve in the direction sought with a large enough effect in the repeat runs; an effect the other way counts as inactive or inconclusive)
Outline: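 Cells plated and incubated 18 h; dye added, 1 h at 37 C; compounds in DMSO pinned in; signal read at 480/540 nm every second for 3 min. Each compound tested at 15 concentrations in triplicate.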

[4] = G protein-coupled receptor (GPCR) small molecule agonists, calcium flux assay: HEK293 wild type cell line counter screen (AID 1920065)
Outline: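 Counter-screen of the Tox21 10K library for non-specific calcium release: dye-loaded cells received compounds in DMSO and were monitored by kinetic fluorescence (480/540 nm, 3 min). Fifteen concentrations, run in triplicate.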

[5] = p53 small molecule agonists, cell-based qHTS assay with human liver microsomes (AID 1963577);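 also: p53 response element beta-lactamase reporter cells with liver microsomes plus NADPH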
Outline: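 HLM-supplemented p53RE-bla reporter assay: 16 h compound exposure at 37 C, microsomes and NADPH each 0.5 mg/mL final, read by fluorescence intensity.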

[6] = p53 small molecule agonists, cell-based qHTS assay with rat liver microsomes (AID 1963578)
Outline: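 Quantitative HTS of the Tox21 10K library: p53RE-bla cells, rat liver microsomes plus NADPH at 0.5 mg/mL final each, 16 h at 37 C, beta-lactamase fluorescence detection.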

[7] = p53 small molecule agonists, cell-based qHTS assay with human liver microsomes: qHTS cell viability counter screen (AID 1963579); also: nearly all actives have a fitted effect of over 45% in size; also: potency is read from the fitted curve at half-maximal effect
Outline: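 Viability of p53RE-bla cells is measured as CellTiter-Glo luminescence following a 16 h, 37 C incubation with compound, liver microsomes from human donors and NADPH.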

[8] = p53 small molecule agonists, cell-based qHTS assay with rat liver microsomes: qHTS cell viability counter screen (AID 1963580); also: nearly all actives have a fitted effect of over 45% in size; also: potency is read from the fitted curve at half-maximal effect
Outline: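 Intracellular ATP, by CellTiter-Glo luminescence, defines viability. HCT-116 p53RE-bla cells, 4,000 per well, were compound-treated in the presence of rat liver microsomes and NADPH for 16 h at 37 C.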

[9] = p53 small molecule agonists, cell-based qHTS assay: qHTS cell viability counter screen (AID 1963581); also: nearly all actives have a fitted effect of over 45% in size; also: potency is read from the fitted curve at half-maximal effect
Outline: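 Cells: HCT-116 with p53 response element-driven beta-lactamase. Treatment: 16 h, 37 C, compounds in DMSO. Read: CellTiter-Glo luminescence after 30 min RT.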

[10] = p53 small molecule agonists, cell-based qHTS assay (AID 1963582; active = well fitted activation curve with a large enough effect in the signal ratio in the repeat runs, not every such curve was filed as active; the % refers to the signal ratio)
Outline: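 Quantitative HTS in p53RE-bla cells: after a 5 h settling period, compounds delivered in DMSO were left on cells for 16 h at 37 C, and reporter induction was measured as fluorescence following 2 h substrate loading.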

[11] = biological target: D(2) dopamine receptor (Homo sapiens) (UniProt P14416); test: Dopamine D2 receptor (DRD2) small molecule agonists, cell-based qHTS assay (AID 1963594); also: nearly all actives have a fitted effect of over 35% in size
Outline: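 cAMP accumulation in DRD2-HEK293 cells measured by HTRF after 1 h detection; compounds added 10 min before NKH477 (200nM […]) forskolin-analogue stimulation, 30 min at room temperature, with Ro20-1724 present at 0.1 mM final.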

[12] = biological target: D(2) dopamine receptor (Homo sapiens) (UniProt P14416); test: Dopamine D2 receptor (DRD2) small molecule antagonists, cell-based qHTS assay (AID 1963595; active = well fitted inhibition curve with a large enough effect in the signal ratio in the repeat runs, with a control signal flat; the % refers to the signal ratio; also: potency is read from the fitted curve at half-maximal effect)
Outline: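 HEK293 cells stably expressing DRD2 were preincubated with 0.1 mM Ro20-1724, then with compound for 10 min at room temperature. Cells were stimulated with 200 nM NKH477 plus 12 nM quinpirole for 30 min, and cAMP was read by HTRF.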

[13] = biological target: 5-hydroxytryptamine receptor 2A (Homo sapiens) (UniProt P28223); test: 5-hydroxytryptamine receptor 2A (HTR2A) small molecule antagonists, cell-based qHTS assay (AID 1963586); also: nearly all actives have a fitted effect of over 45% in size; also: potency is read from the fitted curve at half-maximal effect
Outline: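 Antagonist-mode intracellular calcium assay: DOI (4 nM) added after 5 min compound pre-incubation at room temperature to dye-loaded HTR2A-CHO cells. Fluorescence followed for 3 min, sampled every second.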

[14] = biological target: 5-hydroxytryptamine receptor 2A (Homo sapiens) (UniProt P28223); test: 5-hydroxytryptamine receptor 2A (HTR2A) small molecule agonists, cell-based qHTS assay (AID 1963587); also: nearly all actives have a fitted effect of over 30% in size; also: potency is read from the fitted curve at half-maximal effect
Outline: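 Kinetic calcium-flux fluorescence (2 min, 1 sec intervals) after compound addition in agonist mode. HTR2A-CHO cells were cultured 18 h, then dye-loaded 1 h at 37 C.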

[15] = biological target: Muscarinic acetylcholine receptor M1 (Homo sapiens) (UniProt P11229); test: Cholinergic receptor muscarinic 1 (CHRM1) small molecule antagonists, cell-based qHTS assay (AID 1963588); also: nearly all actives have a fitted effect of over 40% in size; also: potency is read from the fitted curve at half-maximal effect
Outline: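 CHRM1-CHO calcium-flux assay, antagonist mode. Cells were seeded 18 h, dye-loaded 1 h at 37 C and given compound for 5 min at RT, then acetylcholine was added at 50nM. FDSS fluorescence was read 3 min; 15 concentrations, three runs.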

[16] = biological target: Muscarinic acetylcholine receptor M1 (Homo sapiens) (UniProt P11229); test: Cholinergic receptor muscarinic 1 (CHRM1) small molecule agonists, cell-based qHTS assay (AID 1963589); also: nearly all actives have a fitted effect of over 35% in size; also: potency is read from the fitted curve at half-maximal effect
Outline: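 Agonist-mode qHTS in CHO cells stably carrying human muscarinic M1. Intracellular calcium is tracked by fluorescence every second after compound transfer; each compound runs at 15 concentrations in three independent runs.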

[17] = biological target: Beta-2 adrenergic receptor (Homo sapiens) (UniProt P07550); test: Adrenergic beta2 receptor (ADRB2) small molecule antagonists, cell-based qHTS assay (AID 1963592); also: series mostly up to about 92 µM; nearly all actives have a fitted effect of over 50% in size
Outline: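 Cells (CHO, stable ADRB2 overexpression) incubated 18-20hr at 37C; compounds added from DMSO; agonist mix (1nM isoproterenol, 100uM IBMX, 25uM Ro-20-1724) added; 0.5hr RT; d2-cAMP and anti-cAMP-cryptate added; 1hr RT; 665/615 nm read.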

[18] = cAMP Responsive Elements (CRE) small molecule agonists, cell-based qHTS assay (AID 1963590)
Outline: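 Agonist mode qHTS in CRE-bla HEK 293T cells: compounds dosed from DMSO for 3 h at 37 C/5% CO2, followed by LiveBLAzer B/G FRET substrate for 2 h at room temperature.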

[19] = cAMP Responsive Elements (CRE) small molecule antagonists, cell-based qHTS assay (AID 1963591; active = well fitted inhibition curve with a large enough effect in the signal ratio in the repeat runs, not every such curve was filed as active; the % refers to the signal ratio; also: potency is read from the fitted curve at half-maximal effect)
Outline: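 Antagonist mode: test compounds are co-incubated with the adenylyl cyclase activator NKH477 (0.25 uM final) on CRE-bla HEK293T cells for 3 h at 37 °C, followed by LiveBLAzer substrate loading.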
% is scaled to controls: 0 for no effect and ±100 for the full control effect.

Beta-2 adrenergic receptor (Homo sapiens), sequence (P07550 whole entry, looked up): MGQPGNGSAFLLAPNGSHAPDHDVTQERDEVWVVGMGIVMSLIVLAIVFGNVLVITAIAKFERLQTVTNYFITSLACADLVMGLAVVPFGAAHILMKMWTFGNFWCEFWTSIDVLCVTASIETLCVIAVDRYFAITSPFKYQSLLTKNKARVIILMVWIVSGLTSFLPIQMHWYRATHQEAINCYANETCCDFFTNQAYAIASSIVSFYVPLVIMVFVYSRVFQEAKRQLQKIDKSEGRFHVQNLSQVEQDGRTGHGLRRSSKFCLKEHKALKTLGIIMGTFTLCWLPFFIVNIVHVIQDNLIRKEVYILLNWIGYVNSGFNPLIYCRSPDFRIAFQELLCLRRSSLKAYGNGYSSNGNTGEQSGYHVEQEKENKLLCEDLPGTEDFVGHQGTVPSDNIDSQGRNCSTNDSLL
D(2) dopamine receptor (Homo sapiens), sequence (P14416 whole entry, looked up): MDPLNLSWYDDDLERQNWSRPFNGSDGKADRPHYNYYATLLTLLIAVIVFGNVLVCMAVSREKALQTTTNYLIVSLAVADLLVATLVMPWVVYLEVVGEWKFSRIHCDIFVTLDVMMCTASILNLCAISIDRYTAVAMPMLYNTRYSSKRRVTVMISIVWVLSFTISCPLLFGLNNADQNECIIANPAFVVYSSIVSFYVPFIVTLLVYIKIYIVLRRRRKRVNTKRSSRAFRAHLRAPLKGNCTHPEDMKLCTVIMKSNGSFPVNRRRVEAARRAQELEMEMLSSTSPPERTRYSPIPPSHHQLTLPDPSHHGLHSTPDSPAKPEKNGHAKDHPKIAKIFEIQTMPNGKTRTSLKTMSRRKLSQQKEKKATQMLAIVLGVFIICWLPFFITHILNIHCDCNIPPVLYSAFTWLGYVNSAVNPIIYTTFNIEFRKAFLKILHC
Muscarinic acetylcholine receptor M1 (Homo sapiens), sequence (P11229 whole entry, looked up): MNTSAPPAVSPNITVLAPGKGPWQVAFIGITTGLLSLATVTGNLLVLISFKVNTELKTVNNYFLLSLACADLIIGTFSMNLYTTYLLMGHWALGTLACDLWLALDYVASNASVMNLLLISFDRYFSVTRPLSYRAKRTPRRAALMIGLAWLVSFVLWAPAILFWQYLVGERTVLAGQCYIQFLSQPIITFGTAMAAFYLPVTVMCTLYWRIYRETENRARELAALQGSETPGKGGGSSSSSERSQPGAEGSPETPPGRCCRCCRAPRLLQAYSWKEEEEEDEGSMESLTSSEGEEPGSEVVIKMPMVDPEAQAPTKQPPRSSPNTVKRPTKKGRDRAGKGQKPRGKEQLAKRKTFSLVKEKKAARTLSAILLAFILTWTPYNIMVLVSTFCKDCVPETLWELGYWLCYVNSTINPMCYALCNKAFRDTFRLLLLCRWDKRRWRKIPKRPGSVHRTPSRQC
5-hydroxytryptamine receptor 2A (Homo sapiens), sequence (P28223 whole entry, looked up): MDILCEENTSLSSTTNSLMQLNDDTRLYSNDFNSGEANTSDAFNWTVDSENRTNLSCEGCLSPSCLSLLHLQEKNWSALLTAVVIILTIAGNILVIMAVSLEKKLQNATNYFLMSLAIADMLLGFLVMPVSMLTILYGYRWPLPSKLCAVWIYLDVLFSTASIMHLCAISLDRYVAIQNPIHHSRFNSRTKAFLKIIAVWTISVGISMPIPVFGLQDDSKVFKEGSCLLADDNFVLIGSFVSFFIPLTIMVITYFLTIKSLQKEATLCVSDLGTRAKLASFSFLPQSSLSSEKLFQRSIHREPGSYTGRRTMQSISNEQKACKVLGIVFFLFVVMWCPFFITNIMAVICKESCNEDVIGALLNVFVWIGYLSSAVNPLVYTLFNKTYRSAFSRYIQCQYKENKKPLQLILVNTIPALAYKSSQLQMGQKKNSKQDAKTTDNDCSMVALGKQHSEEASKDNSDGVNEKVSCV
KiSS-1 receptor (Homo sapiens), sequence (Q969F8 whole entry, looked up): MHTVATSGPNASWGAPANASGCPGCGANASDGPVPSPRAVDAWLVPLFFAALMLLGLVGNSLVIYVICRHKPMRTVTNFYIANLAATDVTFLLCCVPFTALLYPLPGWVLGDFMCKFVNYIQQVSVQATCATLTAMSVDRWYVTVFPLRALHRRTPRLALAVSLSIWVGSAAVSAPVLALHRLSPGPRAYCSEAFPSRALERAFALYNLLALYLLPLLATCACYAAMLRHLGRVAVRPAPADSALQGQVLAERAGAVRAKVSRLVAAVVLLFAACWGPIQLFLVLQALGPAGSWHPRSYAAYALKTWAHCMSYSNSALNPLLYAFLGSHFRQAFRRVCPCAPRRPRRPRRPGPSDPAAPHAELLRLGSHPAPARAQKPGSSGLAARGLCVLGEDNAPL

CC(C)(C)NCC(O)c1cc(Cl)c(N)c(Cl)c1 (stereo unspecified)
active: Potency [12] 0.0021 µM
inactive: Potency [1] | Potency [2] | Potency [3] | Potency [4] | Potency [5] | Potency [6] | Potency [7] | Potency [8] | Potency [9] | Potency [10] | Potency [11]

O=S(=O)(O)C(F)(F)C(F)(F)C(F)(F)C(F)(F)F
inactive: Potency [1] | Potency [3] | Potency [4] | Potency [6] | Potency [13] | Potency [14] | Potency [15] | Potency [16] | Potency [17]
active: Potency [2] 72.7 µM

C=CCC1=C(C)C(OC(=O)C2C(C=C(C)C)C2(C)C)CC1=O (stereo unspecified)
inactive: Potency [3] | Potency [4] | Potency [6] | Potency [14] | Potency [17]
active: Potency [1] 34.4 µM | Potency [2] 23 µM | Potency [9] 28.9 µM | Potency [12] 57.8 µM

CC#C[C@]1(O)CC[C@H]2[C@@H]3C[C@H](C)C4=CC(=O)CC[C@]4(C)[C@H]3CC[C@@]21C
inactive: Potency [1] | Potency [2] | Potency [3] | Potency [4] | Potency [5] | Potency [6] | Potency [7] | Potency [9] | Potency [14] | Potency [15] | Potency [16] | Potency [17] | Potency [11] | Potency [12]

COC12CC[C@@]3(C[C@@H]1C(C)(O)C(C)(C)C)[C@H]1Cc4ccc(O)c5c4[C@@]3(CCN1CC1CC1)[C@H]2O5 (stereo partly specified)
active: Potency [1] 30.4 µM | Potency [15] 33.2 µM
inactive: Potency [2] | Potency [3] | Potency [4] | Potency [5] | Potency [6] | Potency [9] | Potency [16] | Potency [17] | Potency [11]

CC(O)C(=O)[O][Hg][c]1ccccc1 (stereo unspecified)
active: Potency [1] 1.72 µM | Potency [2] 0.864 µM | Potency [7] 3.63 µM | Potency [8] 8.14 µM | Potency [16] 54.9 µM | Potency [12] 2.73 µM
inactive: Potency [3] | Potency [4] | Potency [6] | Potency [13] | Potency [15]

CCN(CC)CCc1c[nH]c2ccccc12
active: Potency [13] 22.1 nM | Potency [14] 0.0091 µM
inactive: Potency [1] | Potency [2] | Potency [3] | Potency [4] | Potency [5] | Potency [6] | Potency [7] | Potency [8] | Potency [10] | Potency [15] | Potency [16] | Potency [18] | Potency [19] | Potency [17] | Potency [11] | Potency [12]

CCSC(C)CC1CC(=O)C(/C(CC)=N/OC/C=C/Cl)=C(O)C1 (stereo unspecified)
inactive: Potency [1] | Potency [2] | Potency [3] | Potency [4] | Potency [5] | Potency [6] | Potency [7] | Potency [8] | Potency [9] | Potency [13] | Potency [14] | Potency [15] | Potency [16] | Potency [18] | Potency [19] | Potency [11] | Potency [12]

Nc1ccc([N+](=O)[O-])cc1
active: Potency [1] 61.1 µM | Potency [2] 24.3 µM | Potency [9] 8.39 µM
inactive: Potency [3] | Potency [4] | Potency [5] | Potency [6] | Potency [15] | Potency [16] | Potency [17] | Potency [12]

COc1ccc(C(=O)N2CCCC2=O)cc1
inactive: Potency [1] | Potency [2] | Potency [3] | Potency [4] | Potency [5] | Potency [6] | Potency [7] | Potency [9] | Potency [10] | Potency [18] | Potency [19] | Potency [17] | Potency [11] | Potency [12]

C/C(=C\c1ccccc1)[N+](=O)[O-]
inactive: Potency [3] | Potency [4] | Potency [6] | Potency [9] | Potency [10] | Potency [13] | Potency [14] | Potency [16] | Potency [19] | Potency [17] | Potency [11]
active: Potency [1] 30.6 µM | Potency [2] 15.4 µM

C[CH2][Hg][N]1C(=O)C2C(C1=O)C1(Cl)C(Cl)=C(Cl)C2(Cl)C1(Cl)Cl (stereo unspecified)
inactive: activation [3] 13.3% [at 15.8 µM] | activation [4] -0.0279% [at 11.8 µM] | activation [5] -12.1% [at 13.5 µM] | activation [6] -6.79% [at 13.6 µM] | activity, negative = inhibition [13] 14.2% [at 12.7 µM] | activity, negative = inhibition [15] -14.4% [at 12.6 µM] | activity change, negative = inhibition [17] -18.8% [at 19 µM] | activity change, negative = inhibition [12] 2.84% [at 18.9 µM]
active: Potency [1] 5.17 µM | Potency [2] 2.91 µM | Potency [14] 10.4 µM

Nc1ccccc1-c1ccccc1
inactive: Potency [1] | Potency [2] | Potency [3] | Potency [4] | Potency [5] | Potency [6] | Potency [7] | Potency [8] | Potency [9] | Potency [13] | Potency [14] | Potency [15] | Potency [16] | Potency [18] | Potency [19] | Potency [17] | Potency [11] | Potency [12]

CCCCCCCCCC[N+](C)(C)CCCCCCCCCC
inactive: Potency [2] | Potency [3] | Potency [4] | Potency [5] | Potency [6] | Potency [13] | Potency [16] | Potency [11]
active: Potency [1] 27.3 µM | Potency [8] 45.8 µM | Potency [15] 10.6 µM | Potency [19] 43.3 µM | Potency [12] 27.3 µM

C[N+](C)(C)CCOC(=O)C(O)(c1ccccc1)c1ccccc1
inactive: Potency [1] | Potency [2] | Potency [3] | Potency [4] | Potency [5] | Potency [6] | Potency [7] | Potency [8] | Potency [9] | Potency [13] | Potency [14] | Potency [16] | Potency [18] | Potency [19] | Potency [17] | Potency [11] | Potency [12]

CCOP(=O)(OCC)Oc1cc(C)nc(C(C)C)n1
inactive: Potency [1] | Potency [2] | Potency [3] | Potency [4] | Potency [7] | Potency [8] | Potency [9] | Potency [10] | Potency [13] | Potency [14] | Potency [15] | Potency [16] | Potency [18] | Potency [19] | Potency [17] | Potency [11] | Potency [12]

COC(=O)c1ccccc1S(=O)(=O)NC(=O)N(C)c1nc(C)nc(OC)n1
inactive: Potency [1] | Potency [2] | Potency [3] | Potency [4] | Potency [6] | Potency [7] | Potency [9] | Potency [10] | Potency [14] | Potency [15] | Potency [18] | Potency [19] | Potency [17] | Potency [11] | Potency [12]
